14 compounds from PubChem BioAssay (NCATS) can be followed below.

Where “and” joins values, the source holds several entries; their conditions need not be identical. Identical values can stand only once. Values without a mark were called inactive. Results filed as inconclusive are left out. Calls of active or inactive are those of the source. Unless noted, calls follow the shape of the dose curve; as a rule, active = well fitted curve in the direction sought with a large enough effect; inconclusive = small, poorly fitted or top-dose-only effect, or another doubt; inactive = no such curve, though single readings can be large; an effect the other way counts as inactive or inconclusive.

Experiment [1] is described as follows: Cell Viability - MRC5 (AID 434; calls by dose curve;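 also: potency is read from the fitted curve at half-maximal effect; cells exposed to compound for 40 hours at 37 °C; potency reflects cytotoxicity seen as loss of intracellular ATP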). As to conditions: MRC5 lung fibroblast viability, qHTS. The method in brief: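 Decrease in intracellular ATP, quantified by luciferase light output, reflects compound toxicity toward MRC5 cells exposed for 40 hr in complete culture medium. Concentration-response curves, scaled between DMSO and 100 uM tamoxifen, gave AC50 values.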

The nature of experiment [2]: Cell Viability - HUV-EC-C (AID 542). Also: % is scaled to controls: 0 for no effect and ±100 for the full control effect; nearly all actives have a fitted effect of over 35% in size. The method in brief:
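Concentration-dependent ATP loss in HUV-EC-C cells is the measure. Exposure lasts 40 hr at 37 °C; luminescence follows CellTiter-Glo addition, and Hill fits give AC50.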

The nature of experiment [3]: Cellular Toxicity (caspase-3) H-4-II-E (AID 663).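 Also: cells exposed to compound for 16 hr before readout; 0% = DMSO basal and 100% = 100 µM tamoxifen.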 As to conditions: Potency: caspase-3 activation. The method in brief:
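Caspase 3/7 activation measured in H-4-II-E cells in complete culture medium after 16 hr treatment at 37 °C, using luciferase-coupled substrate readout; AC50 values come from Hill-equation fits of normalized concentration-response data.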

Experiment [4] can be described thus: Cell Viability - LYMP2-009 (AID 968). Also: nearly all actives have a fitted effect of over 55% in size. Also: potency is read from the fitted curve at half-maximal effect.
Experiment [5] is described as follows: Cell Viability - LYMP2-011 (AID 969).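 Also: 0% = DMSO only and full inhibition = 92 µM tetraoctylammonium bromide; nearly all actives have a fitted effect of over 60% in size.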 The method in brief:
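Cells seeded at 2500 per well rest 5 hr before compound addition, then incubate 24 hr at 37 C. CellTiter-Glo reagent is added for 30 min at room temperature before luminescence detection.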

Experiment [6] can be described thus: Cell Viability - LYMP2-017 (AID 972). Also: nearly all actives have a fitted effect of over 55% in size. Also: potency is read from the fitted curve at half-maximal effect. The method in brief: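 In this qHTS format, lymphoblastoid cells in complete medium receive test compound for a day at 37 C before ATP content is quantified by luciferase luminescence. Reported AC50 figures come from standard Hill-equation curve fitting.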
The nature of experiment [7]: Cell Viability - LYMP2-021 (AID 974).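 Also: compound exposure lasts 24 hours at 37 °C; nearly all actives have a fitted effect of over 55% in size.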 Also: potency is read from the fitted curve at half-maximal effect. The method in brief: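 In qHTS format, compounds are tested against 2500 lymphoblastoid cells per well for 24 h; viable cell number is inferred from ATP-driven luciferase light, and Hill-equation fitting yields AC50 values.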
Experiment [8] is described as follows: Cell Viability - LYMP2-006 (AID 978). Also: nearly all actives have a fitted effect of over 60% in size. Also: potency is read from the fitted curve at half-maximal effect. The method in brief:
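Potency values are Hill-fit AC50s for decreases in intracellular ATP (CellTiter-Glo luminescence). LYMP2-006 lymphoblastoid cells, 2500 per well, were exposed to compound in complete culture medium for 24 hr at 37 C.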

Experiment [9] can be described thus: Cell Viability - LYMP2-007 (AID 979).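 Also: cells exposed to compound for 24 h before reading; 0% = DMSO only and the negative end = 92 µM tetraoctylammonium bromide; nearly all actives have a fitted effect of over 60% in size.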 The gist of the method:
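Measured via luciferase-based ATP quantitation: lymphoblastoid cells, 24 hr compound exposure at 37 C, AC50 from Hill fits.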

A short description of experiment [10]: Cell Viability - LYMP2-018 (AID 985). Also: nearly all actives have a fitted effect of over 50% in size. Also: potency is read from the fitted curve at half-maximal effect. The method in brief:
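In this qHTS viability assay, cells are treated for 24 hr and cellular ATP is quantified by luciferase-based luminescence, with tetraoctylammonium bromide as positive control.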

Experiment [11] can be described thus: Cell Viability - LYMP2-024 (AID 988). Also: nearly all actives have a fitted effect of over 60% in size. Also: potency is read from the fitted curve at half-maximal effect. The method in brief:
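Cells at 2500 per well received compound for 24 hr after a 5 hr settling period. Viability was scored by CellTiter-Glo luminescence, with AC50 from Hill fits.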

Experiment [12] in a line: qHTS assay for small molecule activators of the nuclear factor-kappa B (NF-kB) signaling pathway (AID 651749; active = well fitted activation curve with a large enough effect in the signal ratio; the % refers to the signal ratio; also: series mostly up to about 77 µM; % of control where 0% means no effect). The note with it: NF-kB-bla ME-180 cells, beta-lactamase FRET ratio, 16 h; stronger effect = higher value. The gist of the method:
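Beta-lactamase reporter expression, controlled by NF-kB response elements in ME-180 cells, was quantified fluorometrically via FRET disruption; cells at 2,000/well had been incubated with 23 nL test compound for 16 hr.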

Experiment [13] addresses Mitogen-activated protein kinase 10 (Mus musculus) (UniProt Q61831). The experiment is described as follows: JNK3 AlphaScreen Assay (AID 530; active = well fitted curve in either direction with a large enough effect, not every such curve was filed as active;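 also: kinase came from lysate of stimulated human HepG2 cells; signal reports phosphorylation of biotinylated GST-cJun 1-79 at Ser73 with 10 µM ATP; series mostly up to about 57 µM; % is scaled to controls: 0 for no effect and ±100 for the full control effect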). The method in brief:
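Biotinylated GST-cJun(1-79) served as substrate for JNK3 in HepG2 lysates stimulated with IL-1beta and TNF-alpha. ATP was 10 uM final, pH 7.6. Ser73 phosphorylation was quantified by AlphaScreen (680 nm excitation).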
For orientation: Bead proximity is the source of the signal in Alpha formats.

The nature of experiment [14]: MultiTox-Fluor Cytotoxicity Assay - LYMP1-002 - Live Cells (AID 955).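 Also: cells exposed to compound for 16 hours; % is scaled to controls: 0 for no effect and ±100 for the full control effect.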 The gist of the method:
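In this qHTS viability format, lymphoblastoid cells (LYMP1-002, human) received compound for 16 hr at 37 C. Fluorogenic GF-AFC cleavage by viable cells was detected at 405/510 nm after 1 h at room temperature.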

Experiment [15] is described as follows: MultiTox-Fluor Cytotoxicity Assay - LYMP1-003 - Live Cells (AID 962).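 Also: cells exposed to compound for 16 hours at 37 °C; 0% = DMSO only and full loss = 92 µM tetraoctylammonium bromide; cytotoxic hits lower the live-cell protease signal.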 The method in brief: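 Human lymphoblastoid line LYMP1-003 in complete culture medium, treated 16 hr with titrated compounds. Viable cells quantified via cell-permeant GF-AFC substrate fluorescence; AC50 derived by Hill fitting.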
Experiment [16] can be described thus: Cell Viability - LYMP1-003 - Assay at 40 hr (AID 964). Also: nearly all actives have a fitted effect of over 60% in size. Also: potency is read from the fitted curve at half-maximal effect. The gist of the method:
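Acute toxicity is scored as a concentration-dependent loss of intracellular ATP in LYMP1-003 cells (2500/well, complete medium) after 40 hr at 37 C, measured by CellTiter-Glo luminescence; AC50 values derive from standard Hill modelling.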

Experiment [17] can be described thus: Cell Viability - LYMP2-025 (AID 976).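 Also: series mostly up to about 92 µM; plate controls were DMSO only for no effect and tetraoctylammonium bromide control for full effect.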 The gist of the method: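 Luminescent ATP readout after 24 hr treatment of a human lymphoblastoid line (LYMP2-025, 2500 cells/well, 37 C). Reagent developed 30 min at room temperature; AC50 fitted with the Hill equation.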
Experiment [18] can be described thus: qHTS assay for small molecule antagonists of the retinoid-related orphan receptor gamma (ROR-gamma) signaling pathway - cell viability counter screen (AID 720652; active = well fitted curve in the direction sought with a large enough effect in the repeat runs; an effect the other way counts as inactive or inconclusive;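 also: CHO reporter cells with doxycycline-induced ROR-gamma expression; series mostly up to about 92 µM; compound exposure lasted 16 hr before ATP read; % is scaled to controls: 0 for no effect and ±100 for the full control effect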). The method in brief: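 ATP-based viability readout in the ROR-gamma reporter CHO cells after 16 hr compound exposure under doxycycline induction.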
Background: Quantitative high-throughput screening tests each substance at several concentrations.

For experiment [19], the target named is Nuclear receptor subfamily 1 group I member 2 (Rattus norvegicus) (UniProt Q9R1A7). As to the kind of experiment: qHTS assay for small molecule activators of the rat pregnane X receptor (rPXR) signaling pathway (AID 651751; call rule not given here; also: 0% is about no effect). As to conditions: rPXR reporter cells, luciferase (One-Glo), 24 h.
Sequence of Nuclear receptor subfamily 1 group I member 2 (Rattus norvegicus) (Q9R1A7 whole entry, looked up): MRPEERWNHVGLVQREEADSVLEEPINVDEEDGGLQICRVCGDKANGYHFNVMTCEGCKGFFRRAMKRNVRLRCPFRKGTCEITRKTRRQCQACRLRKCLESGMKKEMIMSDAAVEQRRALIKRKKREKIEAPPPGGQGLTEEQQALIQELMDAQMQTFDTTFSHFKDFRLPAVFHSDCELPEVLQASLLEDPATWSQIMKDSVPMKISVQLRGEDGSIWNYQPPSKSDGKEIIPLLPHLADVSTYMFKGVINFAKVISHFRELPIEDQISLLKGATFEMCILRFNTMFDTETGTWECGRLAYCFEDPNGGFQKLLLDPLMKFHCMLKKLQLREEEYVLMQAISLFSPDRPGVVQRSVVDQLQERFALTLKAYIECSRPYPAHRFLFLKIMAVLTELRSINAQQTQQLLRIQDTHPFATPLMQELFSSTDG
Experiment [20] can be described thus: qHTS assay for small molecule activators of the human pregnane X receptor (PXR) signaling pathway (AID 720659; call rule not given here; also: 0% is about no effect).

For the compound `Clc1ccc(C(c2ccccc2Cl)C(Cl)(Cl)Cl)cc1` (configuration not stated), the Potency in experiment [1] is above 92 µM. Also, the Potency result in [2], in experiment [3], in experiment [4], in [5], in experiment [6] and in experiment [7] was “inactive” each time. Moreover, the Potency entry in [8], in [9], in experiment [10] and in experiment [11] was “inactive” in each case. In addition, in [12], the activation is 3.52% and 5.2%.
Consider `CC(C)(C)OOC(=O)c1ccccc1`, for which the Potency in experiment [1] is above 92 µM. Moreover, the Potency result in experiment [13], in [2], in [16], in experiment [4], in [5] and in experiment [6] was “inactive” each time. In addition, the Potency entry in [7], in experiment [17], in experiment [8], in experiment [9], in experiment [10] and in [11] was “inactive” throughout. In addition, the Potency entry in experiment [18] was “inactive”. The call in experiment [14], in experiment [15] and in experiment [20] was inactive. Besides, the activation in [12] is 0.502% and 3.48%. For the same compound, the max response in experiment [19] is 2.87% and -0.927%.
Consider `Nn1cnnc1`, for which the Potency in experiment [1] is above 92 µM. Further, the Potency result in [13], in experiment [3], in [4], in experiment [5], in experiment [6] and in [7] was “inactive” throughout. For the same compound, the Potency entry in experiment [17], in experiment [8], in [9], in experiment [10], in [11] and in [18] was “inactive” in each case. Besides, the outcome in [14], in [15] and in experiment [20] was inactive. Moreover, the activation in experiment [12] was -1.28%. The max response in experiment [19] is 2.65%.
As to `CN(C)c1ccc(N=Nc2ccccc2)cc1`, in experiment [1], the Potency is above 92 µM. For the same compound, the Potency result in experiment [2], in experiment [3], in experiment [16], in experiment [5], in experiment [6] and in experiment [7] was “inactive” in each case. Also, the Potency entry in [8], in experiment [9], in experiment [10], in experiment [11] and in experiment [18] was “inactive” in each case. In addition, in experiment [15], the result was inactive.
For the compound `C=C(Cl)CCl`, the Potency result in [13], in experiment [2], in experiment [3], in [4], in [6] and in experiment [17] was “inactive” each time. In addition, the Potency entry in experiment [9], in experiment [10] and in experiment [18] was “inactive” in each case. The call in experiment [14], in experiment [15] and in [20] was inactive. In addition, the activation in experiment [12] is 0.174%. In addition, the max response in experiment [19] is 1.93%.
On to `Oc1cc(Cl)c(Cl)c(Cl)c1Cl`, for which the call in experiment [14], in experiment [15] and in [20] was inactive. In addition, the Potency result in [17], in experiment [8], in [9], in experiment [10] and in experiment [11] was “inactive” each time. In experiment [19], the max response was -6.73%.
For `Nc1ccc(-c2ccc(N)c(Cl)c2)cc1Cl`, the Potency result in [13], in [3], in experiment [4], in experiment [5], in experiment [6] and in experiment [7] was “inactive” in each case. Also, in experiment [17], the Potency result is “inactive”. Also, the compound was classed as inactive in [14].
Consider `CCN(N=O)C(N)=O`, for which, in experiment [1], the Potency was above 92 µM. In addition, the Potency entry in experiment [13], in experiment [3], in experiment [4], in experiment [5], in experiment [6] and in experiment [7] was “inactive” each time. For the same compound, the Potency result in [17], in experiment [8], in experiment [9], in [10] and in experiment [18] was “inactive” throughout. The compound was called inactive in [14] and in experiment [20]. In addition, the activation in experiment [12] is -1.14%.
For `[C-]1=CC=CC1.[C-]1=CC=CC1.[Cl-].[Cl-].[Ti+4]`, the Potency entry in [13], in experiment [2] and in [3] was “inactive” each time.
As for `CN1CSC(=S)N(C)C1`, the Potency was above 92 µM in experiment [1]; 39.8 µM (active) in [16]; 31.6 µM (active) in [4]; 25.1 µM (active) in experiment [6]; 39.8 µM (active) in experiment [7]; 39.8 µM (active) in experiment [8]. Further, the Potency in [10] and in experiment [11] was 12.6 µM (active) each time. Besides, the Potency result in experiment [3] was “inactive”. Further, the activation in [12] was -0.197% and -1.34%. For the same compound, the max response in [19] was -10.5% and -8.21%.
With `CCCCCCCCCCCOC(=O)c1ccccc1C(=O)OCCCCCCCCCCC`, the Potency in experiment [1] was above 92 µM. Besides, the Potency result in [13], in experiment [2], in experiment [3], in experiment [16], in [4] and in experiment [5] was “inactive” in each case. Besides, the Potency result in [6], in experiment [17], in [8], in experiment [9], in experiment [10] and in experiment [11] was “inactive” in each case. Besides, the Potency entry in experiment [18] is “inactive”. The outcome in experiment [14] was inactive. Also, in experiment [12], the activation is -0.4%. Also, in [19], the max response is 1.44%.
Regarding `Cl/C=C\Cl`, the Potency in experiment [1] is above 92 µM. Also, the Potency result in [13], in experiment [2], in experiment [16], in experiment [4], in experiment [5] and in experiment [6] was “inactive” throughout. The Potency result in [17], in experiment [8], in [10], in experiment [11] and in [18] was “inactive” in each case. The call in [14], in experiment [15] and in experiment [20] was inactive. Besides, the activation in [12] was 0.0953%. In addition, the max response in experiment [19] was 3.59%.
Take `C=CC(=O)OCCO`: the Potency in experiment [1] was above 92 µM. In addition, the Potency result in experiment [2] and in [3] was “inactive” throughout. For the same compound, the outcome in experiment [14] and in [20] was inactive. The activation in experiment [12] was 0.11%. Also, in experiment [19], the max response was 0.767%.
Consider `O=[N+]([O-])c1cccc(CCl)c1`, for which the Potency in [1] is above 92 µM. For the same compound, the Potency entry in [13], in experiment [16] and in [17] was “inactive” each time. Further, the compound was classed as inactive in experiment [14], in experiment [15] and in [20]. Moreover, in experiment [12], the activation is 1.19%. Further, the max response in [19] is -4.81%.
